# Data: the supplement of paper PMC6411743
# ± gives the standard deviation of the averaged measurements. Targets with the largest changes are over-represented here; the source holds about 5,400 in all.
# Compound: Nc1nc2c(ncn2[C@@H]2O[C@H](COP(=O)(O)OP(=O)(O)OP(=O)(O)O)[C@@H](O)[C@H]2O)c(=O)[nH]1 [guanosine triphosphate]
# Assay: NP40-soluble protein abundance relative to vehicle (solubility fold change) (ratio); higher = more soluble protein in presence of GTP
# Summary of the method: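 Crude Jurkat lysate, prepared by Dounce homogenisation, was exposed to eight concentrations from 0.1 to 10 mM for 10 min at room temperature and then 3 min at 37 °C. Solubilisation used 0.8% NP40 with benzonase for 60 min at 4 °C, followed by ultracentrifugation and TMT labelling of the supernatant for LC-MS/MS. After vsn normalisation of intensities, each value is the fold change against the detergent-processed vehicle within each replicate, across three independent experiments.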
# UniProt Q9UG63, sequence (Q9UG63 whole entry): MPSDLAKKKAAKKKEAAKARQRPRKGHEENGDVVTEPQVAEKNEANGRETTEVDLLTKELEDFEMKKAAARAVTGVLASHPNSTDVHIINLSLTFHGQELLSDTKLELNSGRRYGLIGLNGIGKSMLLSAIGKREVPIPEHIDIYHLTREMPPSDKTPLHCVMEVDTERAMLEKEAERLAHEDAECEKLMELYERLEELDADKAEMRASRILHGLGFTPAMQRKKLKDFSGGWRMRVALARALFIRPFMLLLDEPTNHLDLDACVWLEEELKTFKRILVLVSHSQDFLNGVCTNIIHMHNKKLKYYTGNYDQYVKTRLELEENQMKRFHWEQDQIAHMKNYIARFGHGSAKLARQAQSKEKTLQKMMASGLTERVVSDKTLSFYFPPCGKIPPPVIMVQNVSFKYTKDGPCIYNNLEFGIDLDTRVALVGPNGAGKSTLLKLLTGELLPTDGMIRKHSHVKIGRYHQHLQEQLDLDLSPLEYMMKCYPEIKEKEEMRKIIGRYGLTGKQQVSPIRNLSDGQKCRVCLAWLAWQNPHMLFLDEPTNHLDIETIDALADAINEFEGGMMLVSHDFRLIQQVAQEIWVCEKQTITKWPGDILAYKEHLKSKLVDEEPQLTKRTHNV
# UniProt Q9NX40, sequence (Q9NX40 whole entry): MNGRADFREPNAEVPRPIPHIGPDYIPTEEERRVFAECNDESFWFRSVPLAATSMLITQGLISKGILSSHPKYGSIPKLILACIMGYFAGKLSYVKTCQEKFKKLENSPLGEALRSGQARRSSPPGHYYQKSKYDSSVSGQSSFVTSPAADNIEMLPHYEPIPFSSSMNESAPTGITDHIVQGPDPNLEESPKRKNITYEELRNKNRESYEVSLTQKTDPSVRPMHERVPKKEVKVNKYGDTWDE
# UniProt Q9UQN3, sequence (Q9UQN3 whole entry): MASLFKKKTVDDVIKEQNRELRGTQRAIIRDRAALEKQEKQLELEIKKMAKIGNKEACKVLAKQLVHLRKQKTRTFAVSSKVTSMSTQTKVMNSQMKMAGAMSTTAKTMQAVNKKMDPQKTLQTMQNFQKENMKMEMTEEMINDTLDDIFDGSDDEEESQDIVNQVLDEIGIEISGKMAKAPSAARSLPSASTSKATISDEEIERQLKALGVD
# UniProt Q969H8, sequence (Q969H8 whole entry): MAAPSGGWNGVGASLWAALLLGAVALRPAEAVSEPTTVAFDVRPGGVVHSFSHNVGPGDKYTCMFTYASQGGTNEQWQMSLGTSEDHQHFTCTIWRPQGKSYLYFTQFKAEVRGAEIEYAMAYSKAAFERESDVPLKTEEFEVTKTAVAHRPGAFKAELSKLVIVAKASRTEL
# UniProt Q9H4I2, sequence (Q9H4I2 whole entry): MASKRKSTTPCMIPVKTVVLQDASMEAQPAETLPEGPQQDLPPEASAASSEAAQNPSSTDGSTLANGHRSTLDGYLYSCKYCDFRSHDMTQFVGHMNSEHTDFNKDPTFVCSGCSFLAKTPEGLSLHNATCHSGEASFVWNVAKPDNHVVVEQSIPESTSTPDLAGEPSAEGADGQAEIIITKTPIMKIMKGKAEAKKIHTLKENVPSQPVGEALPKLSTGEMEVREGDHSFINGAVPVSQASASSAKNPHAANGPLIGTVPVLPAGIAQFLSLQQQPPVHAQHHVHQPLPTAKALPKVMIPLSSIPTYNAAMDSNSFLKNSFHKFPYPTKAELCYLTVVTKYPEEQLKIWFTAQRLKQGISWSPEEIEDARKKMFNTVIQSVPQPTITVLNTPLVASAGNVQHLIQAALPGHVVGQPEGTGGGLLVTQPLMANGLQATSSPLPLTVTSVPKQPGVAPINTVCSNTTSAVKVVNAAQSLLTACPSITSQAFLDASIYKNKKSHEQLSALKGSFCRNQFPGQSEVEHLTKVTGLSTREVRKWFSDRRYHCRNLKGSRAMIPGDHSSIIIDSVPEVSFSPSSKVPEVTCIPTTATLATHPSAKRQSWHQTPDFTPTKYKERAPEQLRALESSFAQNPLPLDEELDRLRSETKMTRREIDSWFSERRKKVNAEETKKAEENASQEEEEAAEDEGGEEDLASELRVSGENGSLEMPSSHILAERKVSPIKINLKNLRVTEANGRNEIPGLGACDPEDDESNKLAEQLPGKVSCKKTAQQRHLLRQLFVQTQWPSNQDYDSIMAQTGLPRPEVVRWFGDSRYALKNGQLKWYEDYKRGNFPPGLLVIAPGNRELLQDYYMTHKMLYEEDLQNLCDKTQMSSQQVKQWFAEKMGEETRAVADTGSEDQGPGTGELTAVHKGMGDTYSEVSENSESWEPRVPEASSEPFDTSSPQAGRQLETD
# UniProt Q9BX67, sequence (Q9BX67 whole entry): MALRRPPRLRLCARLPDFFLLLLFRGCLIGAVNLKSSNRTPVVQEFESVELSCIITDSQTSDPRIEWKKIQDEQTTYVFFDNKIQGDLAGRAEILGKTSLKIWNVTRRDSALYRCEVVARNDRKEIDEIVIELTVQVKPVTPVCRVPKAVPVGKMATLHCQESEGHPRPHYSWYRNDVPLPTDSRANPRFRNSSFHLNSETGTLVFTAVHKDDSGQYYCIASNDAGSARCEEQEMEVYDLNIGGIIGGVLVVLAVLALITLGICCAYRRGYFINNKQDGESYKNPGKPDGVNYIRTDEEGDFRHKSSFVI
# UniProt Q9BVP2, sequence (Q9BVP2 whole entry): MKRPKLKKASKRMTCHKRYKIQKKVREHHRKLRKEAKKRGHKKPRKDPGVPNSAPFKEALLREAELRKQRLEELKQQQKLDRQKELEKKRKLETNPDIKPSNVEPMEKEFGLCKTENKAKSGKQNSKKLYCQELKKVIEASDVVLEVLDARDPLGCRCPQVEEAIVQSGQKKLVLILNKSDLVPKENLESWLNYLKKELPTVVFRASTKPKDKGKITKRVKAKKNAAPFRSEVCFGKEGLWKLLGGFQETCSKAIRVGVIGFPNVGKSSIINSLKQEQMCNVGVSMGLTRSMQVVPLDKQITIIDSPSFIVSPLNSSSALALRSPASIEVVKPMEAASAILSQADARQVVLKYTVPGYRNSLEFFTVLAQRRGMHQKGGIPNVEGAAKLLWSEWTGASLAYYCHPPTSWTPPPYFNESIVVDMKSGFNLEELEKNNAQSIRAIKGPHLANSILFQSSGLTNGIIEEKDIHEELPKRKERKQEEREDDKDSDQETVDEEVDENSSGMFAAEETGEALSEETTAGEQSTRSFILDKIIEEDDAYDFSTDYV
# UniProt Q96I99, sequence (Q96I99 whole entry): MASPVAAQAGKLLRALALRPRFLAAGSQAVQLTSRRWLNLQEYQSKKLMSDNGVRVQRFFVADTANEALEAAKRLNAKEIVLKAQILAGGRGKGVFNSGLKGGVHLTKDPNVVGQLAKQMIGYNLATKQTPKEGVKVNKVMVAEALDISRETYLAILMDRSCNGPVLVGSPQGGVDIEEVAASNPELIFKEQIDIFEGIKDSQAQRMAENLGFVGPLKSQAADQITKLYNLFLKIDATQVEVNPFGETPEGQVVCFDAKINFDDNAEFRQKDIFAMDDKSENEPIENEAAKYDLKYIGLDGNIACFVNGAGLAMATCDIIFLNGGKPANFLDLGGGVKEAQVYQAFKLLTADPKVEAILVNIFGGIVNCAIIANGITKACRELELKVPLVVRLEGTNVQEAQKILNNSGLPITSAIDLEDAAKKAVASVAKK
# UniProt Q9NVX0, sequence (Q9NVX0 whole entry): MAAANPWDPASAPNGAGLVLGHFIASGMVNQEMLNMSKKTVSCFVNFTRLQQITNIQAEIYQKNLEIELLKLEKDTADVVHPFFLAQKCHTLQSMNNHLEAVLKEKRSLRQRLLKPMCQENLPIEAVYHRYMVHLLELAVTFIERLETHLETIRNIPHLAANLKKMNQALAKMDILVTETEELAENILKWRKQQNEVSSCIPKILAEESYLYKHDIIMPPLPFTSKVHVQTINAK
# UniProt Q96CT7, sequence (Q96CT7 whole entry): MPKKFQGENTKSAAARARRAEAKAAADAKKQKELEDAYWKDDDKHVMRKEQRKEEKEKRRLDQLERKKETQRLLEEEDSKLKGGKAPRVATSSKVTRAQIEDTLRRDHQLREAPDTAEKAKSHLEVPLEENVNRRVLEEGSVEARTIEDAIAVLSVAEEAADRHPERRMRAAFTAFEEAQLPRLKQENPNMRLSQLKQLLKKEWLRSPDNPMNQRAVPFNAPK
# UniProt Q9UGP8, sequence (Q9UGP8 whole entry): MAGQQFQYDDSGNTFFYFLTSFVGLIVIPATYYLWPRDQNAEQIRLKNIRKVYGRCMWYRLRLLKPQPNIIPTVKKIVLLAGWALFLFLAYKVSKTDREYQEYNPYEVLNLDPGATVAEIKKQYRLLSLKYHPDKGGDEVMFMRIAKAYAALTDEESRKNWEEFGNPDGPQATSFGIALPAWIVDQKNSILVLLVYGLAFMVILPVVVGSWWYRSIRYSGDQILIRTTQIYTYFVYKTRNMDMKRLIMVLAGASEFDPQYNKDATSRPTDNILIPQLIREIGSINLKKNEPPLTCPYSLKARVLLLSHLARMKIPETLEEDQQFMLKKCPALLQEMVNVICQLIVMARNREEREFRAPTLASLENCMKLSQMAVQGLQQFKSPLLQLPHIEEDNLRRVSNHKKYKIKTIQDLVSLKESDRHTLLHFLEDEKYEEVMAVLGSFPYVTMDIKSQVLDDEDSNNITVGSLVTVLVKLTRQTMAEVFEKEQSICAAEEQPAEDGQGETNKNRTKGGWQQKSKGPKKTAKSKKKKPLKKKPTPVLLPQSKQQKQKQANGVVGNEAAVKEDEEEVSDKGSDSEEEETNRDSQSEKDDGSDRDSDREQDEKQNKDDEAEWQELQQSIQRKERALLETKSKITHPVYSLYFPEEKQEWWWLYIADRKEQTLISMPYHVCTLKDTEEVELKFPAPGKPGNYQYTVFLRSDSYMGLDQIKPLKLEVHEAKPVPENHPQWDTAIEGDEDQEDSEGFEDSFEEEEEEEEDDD
# UniProt Q9BTT4, sequence (Q9BTT4 whole entry): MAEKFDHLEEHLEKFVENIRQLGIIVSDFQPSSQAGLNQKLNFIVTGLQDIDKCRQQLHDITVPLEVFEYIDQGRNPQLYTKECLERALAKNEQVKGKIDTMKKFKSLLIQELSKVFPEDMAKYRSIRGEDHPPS
Target,NP40-soluble protein abundance (concentration: 0.1mM),NP40-soluble protein abundance (concentration: 0.5mM),NP40-soluble protein abundance (concentration: 1mM),NP40-soluble protein abundance (concentration: 2mM),NP40-soluble protein abundance (concentration: 4mM),NP40-soluble protein abundance (concentration: 6mM),NP40-soluble protein abundance (concentration: 8mM),NP40-soluble protein abundance (concentration: 10mM)
UniProt Q9BTY7,0.967 ± 0.086,0.856 ± 0.056,1.07 ± 0.088,1.05 ± 0.033,1.03 ± 0.082,0.998 ± 0.049,0.924 ± 0.18,1.03 ± 0.14
UniProt Q9Y4P8|Q9Y4P8-4|Q9Y4P8-6,1.04 ± 0.11,1.01 ± 0.028,0.976 ± 0.11,0.961 ± 0.1,0.959 ± 0.1,0.959 ± 0.053,0.954 ± 0.042,0.896 ± 0.021
UniProt Q9P287|Q9P287-2,1.03 ± 0.026,0.973 ± 0.032,0.971 ± 0.066,0.953 ± 0.059,0.99 ± 0.083,0.913 ± 0.069,0.943 ± 0.058,0.946 ± 0.075
UniProt Q9BX67,1.04 ± 0.013,0.954 ± 0.065,0.965 ± 0.026,0.913 ± 0.066,0.905 ± 0.046,0.88 ± 0.086,0.953 ± 0.035,0.897 ± 0.06
SEC63 (UniProt Q9UGP8),0.964 ± 0.023,0.977 ± 0.022,0.935 ± 0.045,0.926 ± 0.036,0.913 ± 0.073,0.927 ± 0.026,0.93 ± 0.022,0.897 ± 0.03
UniProt Q96L91|Q96L91-2|Q96L91-3|Q96L91-5,1.03 ± 0.021,1.06 ± 0.04,1.12 ± 0.03,1.18 ± 0.061,1.24 ± 0.13,1.26 ± 0.14,1.32 ± 0.22,1.34 ± 0.23
OCIAD1 (UniProt Q9NX40),0.922 ± 0.025,0.9 ± 0.044,1.01 ± 0.016,0.982 ± 0.058,0.971 ± 0.072,0.956 ± 0.053,0.956 ± 0.034,0.974 ± 0.037
UniProt Q9BVP2|Q9BVP2-2,1.31 ± 0.073,1.3 ± 0.094,1.34 ± 0.11,1.51 ± 0.19,1.68 ± 0.17,1.73 ± 0.13,1.77 ± 0.2,1.88 ± 0.072
ZHX3 (UniProt Q9H4I2),0.975 ± 0.062,0.94 ± 0.043,0.994 ± 0.1,1.01 ± 0.099,0.967 ± 0.039,1.01 ± 0.079,1.05 ± 0.07,1.05 ± 0.11
XRN2 (UniProt Q9H0D6),0.993 ± 0.025,0.995 ± 0.027,0.974 ± 0.017,0.977 ± 0.027,0.985 ± 0.018,0.986 ± 0.027,1 ± 0.039,0.982 ± 0.028
UniProt Q9UG63|Q9UG63-2,1.1 ± 0.076,1.11 ± 0.014,1.07 ± 0.072,1.35 ± 0.072,1.83 ± 0.061,2.15 ± 0.12,2.39 ± 0.11,2.744 ± 0.018
CCDC124 (UniProt Q96CT7),1.01 ± 0.047,0.984 ± 0.019,1.12 ± 0.063,1.17 ± 0.067,1.41 ± 0.17,1.57 ± 0.22,1.61 ± 0.22,2.24 ± 0.18
UniProt Q9NVX0|Q9NVX0-2|Q9NVX0-3,0.873 ± 0.21,0.823 ± 0.036,1.02 ± 0.079,1.05 ± 0.083,1.01 ± 0.12,0.996 ± 0.14,0.963 ± 0.022,1.02 ± 0.17
UniProt Q969H8,0.971 ± 0.023,0.949 ± 0.034,0.884 ± 0.026,0.85 ± 0.019,0.834 ± 0.05,0.853 ± 0.057,0.8 ± 0.046,0.764 ± 0.085
FAM117A (UniProt Q9C073),1.31 ± 0.14,0.983 ± 0.018,1.28 ± 0.084,1.03 ± 0.024,1.1204 ± 7.8e-05,1.02 ± 0.037,1.1 ± 0.056,1.12 ± 0.086
UniProt Q96JM7|Q96JM7-2,1.13 ± 0.15,1.14 ± 0.016,1.08 ± 0.16,1.13 ± 0.078,1.1 ± 0.2,1.23 ± 0.031,1.11 ± 0.056,1.15 ± 0.073
UniProt Q96T23|Q96T23-2,1.02 ± 0.028,1.09 ± 0.081,1.25 ± 0.014,1.45 ± 0.1,1.72 ± 0.22,2.07 ± 0.29,2.49 ± 0.49,2.71 ± 0.62
VPS35 (UniProt Q96QK1),1.03 ± 0.082,1.04 ± 0.093,0.913 ± 0.048,0.958 ± 0.13,0.929 ± 0.11,0.912 ± 0.086,0.833 ± 0.048,0.868 ± 0.093
SUCLG2 (UniProt Q96I99),0.959 ± 0.049,0.966 ± 0.053,0.933 ± 0.043,0.901 ± 0.06,0.889 ± 0.059,0.889 ± 0.052,0.886 ± 0.048,0.871 ± 0.068
UniProt Q9Y3D0,0.836 ± 0.067,0.869 ± 0.033,1.02 ± 0.042,1.04 ± 0.049,0.987 ± 0.043,1.04 ± 0.013,1.04 ± 0.089,1.09 ± 0.17
BOLA1 (UniProt Q9Y3E2),0.909 ± 0.069,0.941 ± 0.075,0.943 ± 0.06,0.943 ± 0.028,0.908 ± 0.073,0.933 ± 0.059,0.903 ± 0.038,1.04 ± 0.055
UniProt Q9H8M2|Q9H8M2-3|Q9H8M2-6,0.966 ± 0.054,1.05 ± 0.13,1.03 ± 0.085,0.995 ± 0.033,1.04 ± 0.11,1.13 ± 0.12,1.11 ± 0.029,1.09 ± 0.04
MED10 (UniProt Q9BTT4),1.01 ± 0.2,1.03 ± 0.098,0.973 ± 0.028,1.07 ± 0.11,0.95 ± 0.094,1.08 ± 0.05,0.968 ± 0.092,1.07 ± 0.038
UniProt Q96B97|Q96B97-2,0.941 ± 0.12,0.938 ± 0.1,0.962 ± 0.1,0.943 ± 0.13,0.949 ± 0.1,0.935 ± 0.098,0.982 ± 0.11,0.966 ± 0.12
CHMP2B (UniProt Q9UQN3),0.905 ± 0.051,0.909 ± 0.092,0.989 ± 0.079,0.931 ± 0.15,0.938 ± 0.12,0.967 ± 0.14,0.953 ± 0.085,0.932 ± 0.11
UniProt Q9UMX0|Q9UMX0-2,0.999 ± 0.07,0.998 ± 0.015,1.09 ± 0.11,1.02 ± 0.032,1.012 ± 0.0015,0.994 ± 0.039,1.02 ± 0.053,1.01 ± 0.039
UniProt Q9Y3L3|Q9Y3L3-2,0.998 ± 0.025,1 ± 0.045,0.994 ± 0.018,0.988 ± 0.099,0.981 ± 0.04,0.991 ± 0.052,0.958 ± 0.019,1.01 ± 0.034
UniProt Q9Y6A4,1.09 ± 0.027,1.04 ± 0.076,0.962 ± 0.024,0.968 ± 0.1,1.01 ± 0.05,0.964 ± 0.087,1.01 ± 0.05,0.957 ± 0.11
